# Bioassay records: PubChem BioAssay, Sanford-Burnham Center for Chemical Genomics
# CRFBP-R2 agonist – agonists of CRF-BP/CRF-R2 complex, primary screen, cell-based, HEK293, calcium dye fluorescence, uHTS | CRF-binding protein / CRF receptor 2 complex (human) | calcium dye fluorescence (FLIPR); percent of saturating CRF peptide response | activation, % at 13.2 µM | 350,000 compounds, 0.46% hits;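 active = activation of at least 50%, plus an integration ratio under a set limit after plate pattern correction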;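 note: plate controls were neutral control wells without compound for no effect and CRF at EC100 for full effect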
# H9c2 protect – cardioprotection against H2O2-induced cell death, primary screen, uHTS, H9c2 cells, ATPLite luminescence; H9c2 cardiomyocytes, H2O2 injury protection, 2 h; protection from H2O2 cell death, % at 20 µM; 360,000 compounds, 0.63% hits;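 active = compounds giving at least 50% protection of heart cells from peroxide-induced death in the single-dose screen, raw or plate-pattern-corrected value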;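 note: 0% = DMSO wells with peroxide and 100% = DMSO wells without peroxide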
# CRFBP-R2 block – antagonists of CRF-BP/CRF-R2 complex, primary screen, cell-based, HEK293, calcium dye fluorescence, uHTS; CRF-induced calcium fluorescence; inhibition, % at 11.8 µM; 350,000 compounds, 0.59% hits;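 active = inhibition of the ligand-induced calcium signal above about 50% at the single tested concentration, limit read from the data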
# PfGluPho inh – PfG6PD enzyme inhibitors, primary screen, biochemical, fluorescence intensity, uHTS. 350,000 compounds, 0.78% hits. glucose-6-phosphate dehydrogenase-6-phosphogluconolactonase (Plasmodium falciparum 3D7). inhibition, % at 20 µM. AID 504690, 2011. PfGluPho enzyme, NADPH resazurin-diaphorase fluorescence;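 active = inhibition reaching at least a set limit at 20 µM in the primary screen, cut at about 59% in these data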;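 note: 0% = DMSO wells with substrate and 100% = DMSO wells lacking glucose-6-phosphate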
# FAS-TE inh – FAS thioesterase domain inhibitors, primary screen, biochemical, fluorescence intensity, uHTS; inhibition, % at 15 µM; recombinant FAS-TE, OMFH fluorogenic substrate, fluorescence endpoint; 360,000 compounds, 0.67% hits; Fatty acid synthase (Homo sapiens), P49327;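 active = compounds whose normalised, plate-corrected inhibition of enzyme fluorescence in the single-dose primary screen is 50% or more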;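 note: 0% = DMSO with enzyme and 100% = substrate without enzyme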
# aDG glyco up – activators of alpha-DG glycosylation, primary screen, uHTS, Pro5-aDG cells, AlphaScreen. 360,000 compounds, 0.22% hits. activation, % at 10 µM. AID 624168, 2012. alpha-DG glycosylation AlphaScreen (IIH6); 0% Pro5, 100% B10-LARGE cell signal;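 active = activation of at least 8% versus controls, or a plate z-score of at least 8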;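 note: Pro5 are CHO cells carrying HIG-tagged alpha-DG that lacks glycosylation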
# * marks the source's active call; other numbers are inactive results. Compounds with a hit are over-represented: about 3.2% of the library has one in this group of screens.
SMILES,CRFBP-R2 agonist,H9c2 protect,CRFBP-R2 block,PfGluPho inh,FAS-TE inh,aDG glyco up
O=C(CCN1C(=O)/C(=C\c2ccccc2)SC1=S)NCCCN1CCOCC1,-0.7,-8.2,-0.2,4.2,-3.7,0.1
CC(=O)c1ccc(-c2[nH]c3ccccc3c2CCN2C(=O)c3ccccc3C2=O)cc1,-0.8,65.4*,-6.9,8.2,23.5,-0.3
CC(OC(=O)Cc1n[nH]c(=O)c2ccccc12)C(=O)Nc1cc(Cl)cc(Cl)c1 (stereo unspecified),0.2,56.5*,10.2,7.3,6.6,1.3
O=C1c2cccc3c(O)ccc(c23)C(=O)N1Cc1ccco1,251.7*,18.2,-216.4,27.6,-128.2,-0.1
C[C@H](CO)N1C[C@H](C)[C@@H](CN(C)C(=O)Nc2ccc3c(c2)OCO3)Oc2c(NC(=O)Nc3ccc(C(F)(F)F)cc3)cccc2C1=O,1.9,85.5*,-10.6,47.5,75.6*,-0.6
COc1ccc2cc3cc(C(=O)NCCc4ccc(OC)c(OC)c4)oc3nc2c1,-1.3,87.2*,1.4,12.2,1.7,-0.2
C=CCOc1ccc(C2NC(=O)c3ccccc3O2)cc1OCC (stereo unspecified),-0.7,-1.4,-5.0,-7.4,-1.7,-0.1
Cc1ccc(-n2nnnc2SCC(=O)NC(C(=O)O)(c2ccccc2)c2ccccc2)cc1C,-0.9,-0.9,17.5,-3.8,-0.9,0.0
COc1ccc(/C=N/NC(=O)c2cc3c(OC)ccc(OC)c3[nH]2)cc1O,-1.7,65.9*,0.2,-4.0,1.9,-0.3
O=C(c1ccccc1)c1ccc(O)cc1O,60.7*,-9.4,-43.8,-8.1,-82.4,-0.3
Cc1n[nH]c(C)c1CCC(=O)N/N=C/c1cccs1,-0.4,5.3,0.3,0.4,-4.8,-0.1
O=C(c1ccccc1)c1cc(Cl)ccc1N1C(=O)C=CC1=O,19.2,-30.8,34.5,111.5*,19.5,0.3
COC(=O)c1c(NC(=O)CN2C(=O)c3ccccc3C2=O)sc(Cc2ccc3c(c2)OCO3)c1C,23.0,-4.1,-2.0,18.3,26.3,4.2
Fc1ccc(-n2nnnc2-c2cnc(-c3cccs3)nc2C(F)(F)F)cc1,-0.3,-14.0,-11.7,11.4,30.2,0.4
CCCn1c(=O)c2[nH]c(-c3ccc(OCC(=O)Nc4ccc(C#N)cc4)cc3)nc2n(CCC)c1=O,-2.2,94.5*,-35.9,-22.3,0.7,0.0
C[C@H](CO)N1C[C@H](C)[C@@H](CN(C)C(=O)NC2CCCCC2)Oc2c(NC(=O)Nc3ccc(C(F)(F)F)cc3)cccc2C1=O,44.2,25.2,-19.9,-1.8,85.2*,0.5
COc1cccc(-c2ccc(NC(=O)C3CCCN(Cc4nccn4C)C3)cc2)c1 (stereo unspecified),1.3,-3.1,27.8,5.5,-4.8,-0.1
COC(=O)c1cccc(-n2sc3ccccc3c2=O)c1,5.5,-32.9,0.6,116.7*,-14.3,0.6
COc1ccc(/C=N/NC(=O)c2cc(OC)c(OC)c(OC)c2)cc1CN1CCc2cc(OC)c(OC)cc2C1C (stereo unspecified),-1.8,66.1*,8.5,-12.4,-5.1,-0.2
C/C(=N\OC(=O)c1ccc(OC(C)C)cc1)c1ccc(C)c(C)c1,-1.7,-19.0,72.7*,26.6,24.0,0.1
Cc1nc2ccccc2c2oc(C(=O)N3CCN(c4ccc([N+](=O)[O-])cc4)CC3)cc12,1.3,2.3,1.5,3.8,0.4,0.4
COC(=O)c1c(C)n(-c2ccc(C)cc2)c2ccc(O)cc12,-2.9,1.6,-54.5,23.2,10.3,0.7
CC(C)CN(Cc1cc(=O)oc2cc3c(cc12)CCCC3)CC(C)C,-2.5,-6.5,-13.7,8.5,22.3,0.1
CCc1nc(N2CCN(C(=O)c3ccco3)CC2)c2oc3ccccc3c2n1,0.2,50.8*,49.6,-7.7,-3.5,-0.3
